Screening data deposited in PubChem BioAssay by The Scripps Research Institute Molecular Screening Center.
FBW7 act = human FBW7 E3 ligase activation, primary screen; Q969H0; AlphaScreen FBW7–phospho-cyclin E peptide binding, activator screen; normalized activity (activation), % at 26.1 µM; actives 0.13% (n = 650,000); AID 1259310; in the data active = normalized activity above about 1.9%;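 also: purified mutant Fbw7 with reduced substrate affinity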
GPR151 ag = human GPR151 activation. PathHunter beta-arrestin GPR151 cells, luminescence. actives 1% (n = 650,000). activation, % at 11.2 µM; in the data active = activation above about 4.9%
TEAD-YAP block = TEAD-YAP interaction inhibition; AID 1259422; actives 1.4% (n = 640,000); HEK-TIYL cells, TEAD-Gal4/YAP UAS-luciferase luminescence; inhibition, % at 9.12 µM; in the data active = inhibition above about 32%
MITF primary = human MITF inhibition, primary screen; inhibition, % at 2.6 µM; AlphaScreen MITF homodimerization, bead proximity signal; O75030; actives 0.91% (n = 650,000); in the data active = inhibition above about 50%
GPR151 confirm = human GPR151 activation, confirmation screen; shares compounds with GPR151 ag; 6,700 tested, under 10 active; activation, % at 11.2 µM; GPR151 PathHunter beta-arrestin cells, luminescence, 90 min; % of EA-reagent control over plate median;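 active = mean percent activation across replicates above the confirmation screen cutoff of 4.91%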
GPR119 counter = GPR119 activation, counter-screen for GPR151 activators; shares compounds with GPR151 ag; GPR119 PathHunter beta-arrestin cells, luminescence, 90 min; 0 = compound-well median, 100 = enzyme-acceptor control; activation, % at 11.2 µM; actives 0.3% (n = 6,700); AID 1508611;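 active = mean percent activation in the counterscreen above 29.09%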;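 also: counterscreen on off-target GPR119 to flag nonselective hits from the GPR151 activator screen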
Target sequence (Q8TDV5 whole entry, looked up): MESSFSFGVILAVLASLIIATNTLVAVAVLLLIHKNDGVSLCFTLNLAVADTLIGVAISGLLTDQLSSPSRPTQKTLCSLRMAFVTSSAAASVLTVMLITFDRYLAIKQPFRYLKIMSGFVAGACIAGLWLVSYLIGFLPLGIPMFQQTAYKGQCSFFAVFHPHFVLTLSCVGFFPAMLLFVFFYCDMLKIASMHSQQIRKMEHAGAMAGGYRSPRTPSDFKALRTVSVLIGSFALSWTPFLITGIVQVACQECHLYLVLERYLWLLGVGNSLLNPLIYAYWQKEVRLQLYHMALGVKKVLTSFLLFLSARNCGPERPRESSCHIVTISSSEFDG
Of the large screens only hits and unclear results are named; the others gave an inactive call (follow-up assays come after a bar, where shown). Most compounds without a hit are left out; they make up all but 3.5% or so of the library.

Cc1ccc(OCCOc2ccc(Oc3nc(N(C)C)nc(N(C)C)n3)nn2)cc1	GPR151 ag 5.3 | GPR151 confirm inactive | GPR119 counter inactive
O=C(Nc1c2c(nn1-c1cccc(Cl)c1)CSC2)c1ccco1	none
CC(NC1CCN(c2cccc(NC(=O)c3cccnc3)c2)CC1)c1cccs1 (stereo not drawn)	none
O=C(CN(C(=O)c1csnn1)c1ccc(F)cc1)NCc1ccccc1	GPR151 ag 5.6 | GPR151 confirm inactive | GPR119 counter inactive
O=C(NCc1ccccc1)c1ccccc1Nc1ccnc(Nc2ccc(N3CCOCC3)cc2)c1	GPR151 ag 11, TEAD-YAP block 37 | GPR151 confirm inactive | GPR119 counter inactive
NS(=O)(=O)c1ccccc1NC(=O)c1c(O)c2cccc3c2n(c1=O)CC3	GPR151 ag 5.2 | GPR151 confirm inactive | GPR119 counter inactive
C=CCn1cc(/C=C2/C(=O)N(CCOC)C(=O)N(c3ccccc3)C2=O)c2ccccc21	none
CC(C)Cc1nnc(NC(=O)Cc2ccc(Cl)cc2)s1	none
CCCNC(=O)c1cncc(-c2csc3ccccc23)c1	none
COC(=O)[C@@H](NC(=O)CCc1nnc(CCc2ccccc2OC)o1)C(C)C	none
CCCOc1ccccc1OCCCCN1CCN(C)CC1	none
c1ccc(N2CCN(c3nc(NCc4cccnc4)c4ncn(C5CCCCC5)c4n3)CC2)nc1	none
Clc1ccc(Nc2ccc(-c3cccnc3)cn2)c(Cl)c1	none
CC(C)N(Cc1ccccc1)c1ncnc2c1cnn2C	none
FC(F)(F)c1cccc(NC(=S)N(Cc2ccccc2)Cc2cccnc2)c1	none
Cc1cc(O)ccc1C1CCCCC1	none
O=C(Nc1ccc(I)cc1)c1cc2cc(Br)cc(Br)c2oc1=O	none
COc1ccc(OCC(=O)Nc2ccccc2CO)cc1	GPR151 ag 9.2 | GPR151 confirm inactive | GPR119 counter inactive
Cc1nc2c(c(=O)[nH]1)CN(C(=O)C1(c3cccc(F)c3)CCCC1)CC2	GPR151 ag 6.5 | GPR151 confirm inactive | GPR119 counter inactive
CCOC(=O)C1=C(C)N=c2s/c(=C\c3ccc(-c4ccccc4C(=O)O)o3)c(=O)n2C1c1ccccc1OC (stereo not drawn)	GPR151 ag 5.7 | GPR151 confirm inactive | GPR119 counter inactive
COc1cccc(-c2cc(C(=O)N3CCn4c(CO)nnc4C3)no2)c1	none
CC1(C)O[C@H]2OC(C(=O)NCC(=O)NCC(=O)Nc3ccccc3O)[C@@H]3OC(C)(C)O[C@@H]3[C@H]2O1 (stereo partly drawn)	none
COc1ccc(C(=O)N(CCCO)C(C)C(=O)NC2CCCCC2)cc1OC (stereo not drawn)	GPR151 ag 5.1 | GPR151 confirm inactive | GPR119 counter inactive
CC(=O)c1c(C)[nH]c(C(=O)OCC(=O)Nc2ccc(Br)cc2F)c1C	GPR151 ag 5.0 | GPR151 confirm inactive | GPR119 counter inactive
COCCNC(=O)c1cccc(OC2CCN(C(C)CCC(=O)OC)CC2)c1 (stereo not drawn)	none
CCc1cccc(CC)c1NC(=O)C1CC(=O)N(c2ccccc2OC)C1 (stereo not drawn)	GPR151 ag 8.6 | GPR151 confirm inactive | GPR119 counter inactive
COc1cccc(C(=O)N2CCN(C(=O)c3cccc(Cl)c3)CC2)c1	none
Cc1cc(S(=O)(=O)N2CCN(c3ccc(F)cc3)CC2)c(Cl)cc1Cl	GPR151 ag 5.3 | GPR151 confirm inactive | GPR119 counter inactive
CC(C)(C)OC(=O)N[C@H]1CCC[C@@H](NC(=O)c2cccc(-n3cc(NC(=O)Cc4ccccc4)cn3)c2)C1	GPR151 ag 5.4 | GPR151 confirm inactive | GPR119 counter inactive
O=C(CCc1nnc(CCC2CCCCC2)o1)N1CCSCC1	none
CCCCN(C)C(=O)CN1C(=O)C(CC)Oc2ccc(C)cc21 (stereo not drawn)	GPR151 ag 8.8 | GPR151 confirm inactive | GPR119 counter inactive
c1ccc(-c2nc3cnccn3c2NCc2ccc3c(c2)OCO3)cc1	none
CCOc1ccc(C(=O)Nc2ccccc2N2CCCC2)cc1	none
Cc1ccc(C)c2[nH]c(=O)c(CCNS(=O)(=O)c3ccc([N+](=O)[O-])cc3)cc12	none
CCc1nc(-n2nc(C)cc2N)c2c3c(sc2n1)CCCC3	GPR151 ag 6.5 | GPR151 confirm inactive | GPR119 counter inactive
COc1ccc(CCNC(=O)NC2CC(=O)N(c3ccccc3)C2)cc1 (stereo not drawn)	GPR151 ag 6.1 | GPR151 confirm inactive | GPR119 counter inactive
Cc1ccc(NC(=O)C(=O)NCC(c2ccc3c(c2)OCO3)N2CCN(C)CC2)c(C)c1 (stereo not drawn)	GPR151 ag 6.5 | GPR151 confirm inactive | GPR119 counter inactive
O=C(O)CCCCCN1C(=O)/C(=C/c2ccc(O)cc2)SC1=S	none
Cc1ccc(Nc2nc(N(C)C)nc3c2cnn3C)cc1C	GPR151 ag 6.2 | GPR151 confirm inactive | GPR119 counter inactive
COc1ccc(-c2nc(C(=O)Nc3cc(OC)c(OC)c(OC)c3)cs2)cc1	none
O=C(Nc1cc(F)ccc1F)C1CCCN(c2ncnc3c2nc2n3CCCCC2)C1 (stereo not drawn)	GPR151 ag 8.0 | GPR151 confirm inactive | GPR119 counter inactive
CCN(CC)C(=O)c1ccc(CN(c2cc(Cl)ccc2C)S(=O)(=O)c2ccccc2)cc1	none
CS(=O)(=O)N1CCN(C(=S)NCc2ccc(Cl)cc2)CC1	GPR151 ag 6.8 | GPR151 confirm inactive | GPR119 counter inactive
Cc1nnc(NC(=O)c2ccc3c(c2)C(=O)N(CC2CCCO2)C3=O)s1 (stereo not drawn)	GPR151 ag 6.9 | GPR151 confirm inactive | GPR119 counter inactive
CCS(=O)(=O)NCc1nc(N2CCCC2)c2cccc(C)c2n1	none
Cc1cnc2nc3c(cc2c1)CN(CC(O)c1ccc(F)cc1)CC3 (stereo not drawn)	none
CNc1cc(N2CCN(S(=O)(=O)c3ccc4c(c3)CCCC4)CC2)ccc1[N+](=O)[O-]	GPR151 ag 13.4 | GPR151 confirm inactive | GPR119 counter inactive
COc1cccc(-c2nnc3n2N=C(c2cccc([N+](=O)[O-])c2)CS3)c1	GPR151 ag 13 | GPR151 confirm inactive | GPR119 counter inactive
O=C(OCc1ccccc1)/C(=C/c1c[nH]c2ccccc12)[N+](=O)[O-]	GPR151 ag 5.5 | GPR151 confirm inactive | GPR119 counter inactive
CCOc1ccccc1C(=O)NC(Nc1sc2c(c1C#N)CCCC2)(C(F)(F)F)C(F)(F)F	none
Cc1cc(-c2nc3cc(Cl)ccc3c(=O)o2)ccc1[N+](=O)[O-]	GPR151 ag 6.3 | GPR151 confirm inactive | GPR119 counter inactive
O=C(CCc1nnc2n(Cc3ccc(F)cc3)c(=O)c3ccccc3n12)Nc1ccccc1	none
CC1CCCC(C)N1CC(O)COc1ccc(N)cc1 (stereo not drawn)	GPR151 ag 4.9 | GPR151 confirm inactive | GPR119 counter inactive
CCN(CC)c1cc(-c2ccccc2F)nc(-c2ccncc2)n1	none
O=C1C2C(c3ccc(F)cc3)OC3(C(=O)c4ccccc4C3=O)C2C(=O)N1Cc1ccccc1 (stereo not drawn)	GPR151 ag 5.6 | GPR151 confirm inactive | GPR119 counter inactive
O=C1COc2cc(S(=O)(=O)Nc3ccc(F)cc3)ccc2N1	GPR151 ag 6.7 | GPR151 confirm inactive | GPR119 counter inactive
CCOc1ccccc1CN1CCNC(=O)C1CC(=O)NCc1ccccc1 (stereo not drawn)	none
